From PubChem BioAssay
RORgamma inh = qHTS for inhibitors of ROR gamma transcriptional activity; Nuclear receptor ROR-gamma (Mus musculus), P51450; Drosophila S2 Gal4-RORgamma UAS-luciferase reporter, 20 h; Potency, µM (top dose mostly 53.6 µM), without a hit: top-dose activity change, negative = inhibition, usual class: inhibitors; 5.4% of 310,000 active; note: % is set by controls: 0 for no effect and ±100 for the full control effect; nearly all actives have a fitted effect of over 60% in size
Target sequence (P51450 whole entry, looked up, the tested form may be a part): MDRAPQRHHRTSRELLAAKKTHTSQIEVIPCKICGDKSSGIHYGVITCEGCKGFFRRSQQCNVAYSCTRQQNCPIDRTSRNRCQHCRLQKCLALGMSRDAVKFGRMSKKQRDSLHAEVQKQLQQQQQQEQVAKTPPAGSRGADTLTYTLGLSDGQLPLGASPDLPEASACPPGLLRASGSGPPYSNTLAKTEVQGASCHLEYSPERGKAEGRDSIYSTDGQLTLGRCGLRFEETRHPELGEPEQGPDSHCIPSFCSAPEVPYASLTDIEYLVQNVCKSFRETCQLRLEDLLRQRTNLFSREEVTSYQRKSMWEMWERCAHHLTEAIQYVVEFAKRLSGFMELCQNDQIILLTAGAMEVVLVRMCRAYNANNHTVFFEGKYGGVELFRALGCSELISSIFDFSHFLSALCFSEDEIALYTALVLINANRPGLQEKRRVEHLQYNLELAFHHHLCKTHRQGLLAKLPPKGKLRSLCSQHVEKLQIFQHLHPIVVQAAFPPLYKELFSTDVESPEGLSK
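Drosophila S2 cells stably expressing Gal4-DBD/mouse RORγ fusion under metallothionein promoter plus UAS-luciferase; compound 1 h, then 700 uM CuSO4 induction for 20 h at ambient temperature; inhibition read as reduced luminescence.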
ATXN viability = Viability Counterscreen for Primary qHTS for Inhibitors of ATXN expression | S2 cells (HEK-293 line with an ATXN2-luciferase reporter) viability, CellTiter-Fluor protease fluorescence, 24 h | Potency, µM (titrated, usually from 56.7 µM), most hits filed as cytotoxic | 0.49% of 400,000 active | AID 651635, 2014; note: nearly all actives have a fitted effect of over 40% in size
ATXN2 expr inh = Primary qHTS for Inhibitors of ATXN expression; HEK-293 ATXN2-luciferase reporter, luminescence, 24 h; Potency, µM (doses to about 57 µM), for the others: at the top dose activity change, negative = inhibition, actives largely listed as inhibitors; 0.72% of 360,000 active; note: % is set by controls: 0 for no effect and ±100 for the full control effect; nearly all actives have a fitted effect of over 55% in size
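ATXN2-luciferase reporter cells (luciferase flanked by upstream and downstream ATXN2 gene portions) were treated 24 h at 37 °C with compounds at up to 57 uM. SteadyGlo luminescence gave expression; GF-AFC fluorescence gave viability.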
Gal4-VP16 FLuc = VP16 counterscreen qHTS for inhibitors of ROR gamma transcriptional activity; Drosophila S2 Gal4-VP16 UAS-luciferase, luminescence, 20 h; Potency, µM (titrated, usually from 53.6 µM), for the others: top-dose activity, negative = inhibition, most hits filed as inhibitors; 3.5% of 310,000 active; AID 2546, 2010;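 note: Gal4-VP16 expression switched on by copper sulfate through the metallothionein promoter; % is set by controls: 0 for no effect and ±100 for the full control effect; nearly all actives have a fitted effect of over 50% in size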
HepG2 tox-1 = qHTS for Inhibitors of TGF-b: Cytotox Counterscreen. HepG2 CAGA-GFP viability, ATP luminescence, 18 h. 0.76% of 410,000 active. Potency, µM (highest dose often 46.1 µM), for inactives: top-dose activity change, negative = cytotoxicity, hits mostly cytotoxic
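CellTiter-Glo luminescence gave cytotoxicity after 18 hours at 37 degrees C. The cells were HepG2 CAGA-GFP in 1% FBS DMEM, stimulated with 500 pg/mL TGF-beta after compound addition. %Activity was normalised to no-cell wells (complete cell-killing) and DMSO (no toxicity), and curves were fitted and classified.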
TGFb SMAD3 inh = qHTS for Inhibitors of TGF-b. HepG2 CAGA-GFP TGF-b/SMAD3 reporter, GFP fluorescence, 18 h; TGF-beta stimulated, 500 pg/mL final. Potency, µM (top dose mostly 46.1 µM), inactives show at the top dose activity, negative = inhibition, hits mostly inhibitors. 1.2% of 410,000 active; note: % is set by controls: 0 for no effect and ±100 for the full control effect; nearly all actives have a fitted effect of over 65% in size
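Per well, imaged GFP fluorescence of HEPG2 CAGA-GFP cells gives the signal; cells get compound, then TGF-beta (500 pg/mL final), 18 h at 37 degrees C; %Activity versus -TGF-beta and +DMSO controls.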
TGFb confirm = qHTS for Inhibitors of TGF-b: Confirmation of Cherry Picks. AID 720534, 2013. 63% of 1,600 active. HepG2 CAGA-GFP TGF-b reporter, GFP fluorescence, 18 h; cells stimulated with TGF-beta, 500 pg/mL. shares compounds with TGFb SMAD3 inh. Potency, µM (highest dose often 46.1 µM), inactives show at the highest dose activity, negative = inhibition, actives largely listed as inhibitors; note: % is set by controls: 0 for no effect and ±100 for the full control effect; nearly all actives have a fitted effect of over 65% in size
HepG2 tox-2 = qHTS for Inhibitors of TGF-b: Cytotox Counterscreen for Cherry Picks | shares compounds with TGFb SMAD3 inh | HepG2 CAGA-GFP viability, ATP luminescence, 18 h; cells stimulated with TGF-beta, 500 pg/mL | Potency, µM (doses to about 46.1 µM), for the others: at the highest dose activity, negative = cytotoxicity, hits mostly inhibitors | 27% of 1,600 active; note: % is set by controls: 0 for no effect and ±100 for the full control effect; nearly all actives have a fitted effect of over 70% in size
TGFb CCL64 inh = qHTS for Inhibitors of TGF-b: CCL64 Cells Orthogonal Assay for Cherry Picks | shares compounds with TGFb SMAD3 inh | CCL64 CAGA-GFP reporter, TGF-b stimulated, GFP fluorescence, 18 h | Potency, µM (series often up to 46.1 µM), without a hit: at the highest dose activity, negative = inhibition, actives largely listed as inhibitors | 41% of 1,600 active; note: nearly all actives have a fitted effect of over 65% in size
TGFb COP inh = qHTS for Inhibitors of TGF-b: Hit Validation in HepG2 Cells using COP promoter. shares compounds with TGFb SMAD3 inh. HepG2 COP-GFP TGF-b reporter, GFP fluorescence, 18 h; cells stimulated by added recombinant TGF-beta. Potency, µM (highest dose often 46.1 µM), for the others: at the top dose activity, negative = inhibition, actives largely listed as inhibitors. 3% of 1,600 active. AID 720537, 2013; note: nearly all actives have a fitted effect of over 70% in size
* marks the source's active call; other numbers are inactive results; i = inactive; u = inconclusive; x = not tested or not shown; [ ] = another dose, or the depositor's remark. A selection: hits, their analogues and other compounds. The true share with any hit is near 6.1%. Calls come from the whole dose curve; as a rule, active = well fitted curve in the direction sought with a large enough effect; inconclusive = small, poorly fitted or top-dose-only effect, or another doubt; inactive = no such curve, though single readings can be large; an effect the other way counts as inactive or inconclusive. Potency is the fitted concentration of half-maximal effect.

SMILES | RORgamma inh | ATXN viability | ATXN2 expr inh | Gal4-VP16 FLuc | HepG2 tox-1 | TGFb SMAD3 inh | TGFb confirm | HepG2 tox-2 | TGFb CCL64 inh | TGFb COP inh
O=C(Nc1cc(Sc2ccccn2)cc([N+](=O)[O-])c1)c1ccc(Cl)cc1 | 19.7% | i | -0.7% | 16.0% | -24.2% | 14.1µM* | 11.6µM* | -18.9% | 10.3µM* | 10.9%
Cc1ccc(NC(=S)/N=C(\N)Nc2nc(C)c3cc(C)ccc3n2)c(C)c1 | 7.94µM* | i | -23.2% | 7.08µM* | -30.6% | 10µM* | 4.61µM* | -25.8% | u | 14.9%
CC(C)(C)c1ccc(OCCNC(=S)Nc2ccccc2)cc1 | -25.1% | i | -33.6% | -3.2% | 2.8% | 14.1µM* | u | u | u | 46.4%
CCOC(=O)OCC1OC(c2ccccc2)C=CC1OC(=O)OCC (stereo not given) | 1.6%[10 µM] | x | x | 7.8%[10 µM] | x | x | x | x | x | x
CC(NC(=O)c1ccc(NC(=O)c2nsc3ccccc23)cc1)c1ccccc1 (stereo not given) | x | i | 44.1% | x | -18.3% | 5.9% | x | x | x | x
c1ccc(CNc2nc(NCCc3ccncc3)c3sccc3n2)cc1 | x | u | 0.0% | x | -42.6% | 2.24µM* | 1.46µM* | 7.31µM* | 4.61µM* | 33.8%
COc1ccc(NC(=O)CSCc2cc(=O)c3cc(C)ccc3[nH]2)cc1 | x | i | -13.4% | x | -15.0% | -14.7% | x | x | x | x
Cc1ccc(NC(=O)c2ccc([N+](=O)[O-])s2)cc1S(=O)(=O)N1CCOCC1 | x | i | u | x | -158.0% | 7.08µM* | 6.51µM* | u | u | 25.8%
COc1ccc(-n2c(=O)c(-c3ccc(Cl)cc3)nc3cnc(N4CCNCC4)nc32)cc1 | u | x | x | -12.2% | x | x | x | x | x | x
COc1ccc(NC(=O)c2cccc(Oc3ccc([N+](=O)[O-])cc3Cl)c2)cc1 | 34.7% | i | -29.9% | u | 3.4% | u | x | x | x | x
CCN(CC)CC(C)(C)C(=O)/C=C/c1ccc(/C=C/C(=O)C(C)(C)CN(CC)CC)cc1 | x | 5.62µM* | 3.98µM* | x | 5.01µM* | 4.47µM* | 3.26µM* | 3.26µM* | 4.61µM* | u
COc1ccc(CCNC(=O)CNS(=O)(=O)c2ccc(Cl)cc2)cc1 | x | i | -2.7% | x | -7.0% | u | -4.8% | 3.5% | 2.0% | -15.8%
C=CCn1c(-c2ccc(OC)cc2)nc2ccccc21 | u | i | 26.0% | 0.1% | -7.7% | -18.7% | x | x | x | x
CCCCC1(CO)C(=O)N(c2ccccc2)N(c2ccccc2)C1=O | -13.2% | i | -4.6% | 0.6% | -24.8% | -13.2% | x | x | x | x
